Laboratory results from PMC4336329 (PLoS ONE, 2015).
Among all 310,000 compounds or so, about 14,000 (4.5%) showed an effect of 50% or more. Effects have a minus sign here. This excerpt belongs to a sample that is enriched for strong results.

Target: human ether-à-go-go-related gene (hERG) potassium channel (human, UniProt Q12809)
Test: primary screen, population patch clamp on CHO cells stably expressing hERG; higher = less effect of the substance
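Also: peak tail current of the secondary pulse compared with the same well before compound.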

human ether-à-go-go-related gene (hERG) potassium channel, sequence (Q12809 whole entry, looked up): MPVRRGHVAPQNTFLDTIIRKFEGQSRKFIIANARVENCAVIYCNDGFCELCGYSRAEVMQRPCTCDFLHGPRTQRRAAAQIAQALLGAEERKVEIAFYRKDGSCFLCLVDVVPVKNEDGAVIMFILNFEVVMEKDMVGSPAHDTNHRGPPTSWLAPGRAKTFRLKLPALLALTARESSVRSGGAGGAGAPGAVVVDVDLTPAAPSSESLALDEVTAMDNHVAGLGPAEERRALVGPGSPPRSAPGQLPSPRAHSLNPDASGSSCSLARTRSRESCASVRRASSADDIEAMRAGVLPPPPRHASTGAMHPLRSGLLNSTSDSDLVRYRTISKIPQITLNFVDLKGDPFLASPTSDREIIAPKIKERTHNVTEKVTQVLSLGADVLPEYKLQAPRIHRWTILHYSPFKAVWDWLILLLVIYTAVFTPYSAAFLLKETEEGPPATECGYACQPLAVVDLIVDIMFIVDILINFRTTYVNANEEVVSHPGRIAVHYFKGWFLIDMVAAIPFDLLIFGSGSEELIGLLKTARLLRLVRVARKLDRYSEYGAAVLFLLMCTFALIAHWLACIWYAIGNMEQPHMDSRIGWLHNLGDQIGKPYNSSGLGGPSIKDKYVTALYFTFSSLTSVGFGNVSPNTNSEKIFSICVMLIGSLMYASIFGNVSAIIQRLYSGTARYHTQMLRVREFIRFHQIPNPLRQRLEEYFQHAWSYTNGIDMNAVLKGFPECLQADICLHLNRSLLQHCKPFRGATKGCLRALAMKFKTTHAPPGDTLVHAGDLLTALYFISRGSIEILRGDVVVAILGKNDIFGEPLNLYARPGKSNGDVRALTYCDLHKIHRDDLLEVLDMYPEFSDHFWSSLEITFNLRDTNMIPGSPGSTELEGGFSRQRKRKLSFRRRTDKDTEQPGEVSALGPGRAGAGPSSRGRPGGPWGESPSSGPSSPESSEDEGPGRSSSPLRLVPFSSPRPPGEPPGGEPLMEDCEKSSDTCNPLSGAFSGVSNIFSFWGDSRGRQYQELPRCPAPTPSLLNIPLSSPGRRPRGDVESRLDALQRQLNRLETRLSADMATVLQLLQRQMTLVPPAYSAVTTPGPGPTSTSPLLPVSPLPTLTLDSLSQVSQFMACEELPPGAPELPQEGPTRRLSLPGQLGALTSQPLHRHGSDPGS

SMILES	hERG current change (%, negative = inhibition) at 10uM
C=CCn1c(Cc2csc(N)n2)nnc1SCC(=O)OCC	-0.614%
S=C(NCC(c1ccco1)N1CCCC1)Nc1ccccc1 (stereo not drawn)	-28.9%
COC(=O)C1=C(C)N(c2ccc(Br)cc2)C(=O)/C1=C\c1ccco1	2.22%
COc1ccc(C2C(C(=O)OCC3CCCO3)=C(C)NC3=C2C(=O)CC(c2ccco2)C3)cc1O (stereo not drawn)	5.72%
CN1CCCN(S(=O)(=O)c2cccc(C#N)c2)CC1.Cl	6.61%
O=C(CNC(=O)c1ccc(Oc2ccccc2)cc1)OC1CCCCC1=O (stereo not drawn)	-72.2%
Cc1cccc(N2CCN(C(=O)CCNC(=O)Cn3ccc4ccccc4c3=O)CC2)c1C	-55.5%
O=C(Nc1nnc(SCc2ccccc2Cl)s1)c1cccc([N+](=O)[O-])c1	-3.26%
Cc1cc(C(F)(F)F)n2ncc(-c3cccc(Br)c3)c2n1	22.6%
O=C1OC(C(=O)Nc2nccs2)Cc2ccccc21 (stereo not drawn)	12.7%
COc1ccc(CN2CC(C(=O)NCCC(C)C)CC2=O)cc1 (stereo not drawn)	10.5%
[Br-].c1ccc(-c2c[n+]3c(n2-c2ccccc2)SCC3)cc1	-28.4%
COc1ccc(C(CNC(=O)COc2ccc(F)cc2Br)N2CCCC2)cc1 (stereo not drawn)	-64.5%
Cc1nn(-c2ccccc2)c(Cl)c1C1C(C#N)=C(N)Oc2c1c(=O)oc1ccccc21 (stereo not drawn)	6.87%
Cc1ccc(C(=O)NCC2CCCO2)cc1[N+](=O)[O-] (stereo not drawn)	4.29%
O=C(N/N=C/c1ccccc1O)C1CC(=O)N(c2ccc(Cl)cc2)C1 (stereo not drawn)	8.21%
Cc1cnc(CN(C)Cc2c(C(=O)N3CCCCCCC3)nc3ccc(Cl)cn23)[nH]1	-29%
COc1cc2nc(C3CCC3)n(NC(=O)C(OC(C)=O)c3ccccc3)c(=O)c2cc1OC (stereo not drawn)	9.45%
CC(CS(=O)(=O)c1ccc2c(c1)NC(=O)CS2)C(=O)N1CCN(c2cccc(Cl)c2)CC1 (stereo not drawn)	-52.1%
O=C(c1ccc2ccccc2n1)N1CCN(c2ccccc2)CC1	-3.81%
COc1ccc2c(c1)c(C(=O)N1CCN(C)CC1)c(C)n2-c1ccccc1	-44%
O=C(C1CCCN(c2ncnc3c2nc2n3CCCCC2)C1)N1CCCCC1 (stereo not drawn)	-18.2%
O=C(/C=C/c1ccccc1)N1CCOCC1	13.9%
CCOC(=O)C1=c2/c(=C/c3ccncc3)c(N)c(C(=O)OC)n2C(=O)C(c2ccncc2)S1 (stereo not drawn)	1.36%

SMILES	hERG current change (%, negative = inhibition) at 10uM
Cc1ccc(SC(C)c2nc(-c3ccncc3)no2)cc1 (stereo not drawn)	-24.3%
COc1cccc(NC(=S)N/N=C2\CC(C)(C)Oc3ccc(O)cc32)c1	3.3%
Cc1ccc(N2C(=O)NC(=O)/C(=C\c3cccn3C(C)(C)C)C2=O)cc1	24.5%
Cn1nc(C(F)(F)F)c(C#N)c1N1CCN(c2cccc(C(F)(F)F)c2)CC1	3.01%
COc1ccc(CNC(=O)CC(C)S(=O)(=O)c2ccc3c(c2)NC(=O)CO3)cc1 (stereo not drawn)	10.1%
OCc1nc2ccccc2n1CC(O)COc1ccccc1 (stereo not drawn)	6.25%
CCC(c1nnnn1Cc1ccccc1)N1CCN(c2ccccc2)CC1 (stereo not drawn)	-8.7%
CN(C)c1ccc(C2SCCN2C(=O)c2ccc([N+](=O)[O-])cc2)cc1 (stereo not drawn)	-66.7%
Cc1ccc2nc3c(cc(C(=O)NC4CCCC4)c(=N)n3C3CCCCC3)c(=O)n2c1	-77.2%
CCOC(=O)CN1C(=N)N(c2nc(NC(C)C)nc(NC(C)C)n2)CC1=O	-73.8%
CN(C)CCOc1ccccc1-c1ccccc1.O=C(O)C(=O)O	-4.52%
CCCCNC(=O)c1cc2c(=O)n3cccc(C)c3nc2n(CCN2CCOCC2)c1=N	-86%
CC1(c2ccccc2Cl)NC(=O)N(CC(=O)Nc2ccc(N3CCCCC3)cc2)C1=O (stereo not drawn)	-21.9%
CCOP(=O)(OCC)C(NC(=O)c1cccs1)c1ccccc1 (stereo not drawn)	23.5%
Cc1cccn2c(=O)c3cc(C(=O)NCCc4ccccc4)sc3nc12	-6.84%
O=C(NCCCn1ccnc1)/C(=C\c1ccco1)NC(=O)c1ccco1	-35.3%
O=C(ON=C1CCN(c2ccc([N+](=O)[O-])cc2)CC1)c1ccccc1	-47.5%
CCC(=O)c1ccc(OCC(=O)Nc2cc(S(=O)(=O)N3CCCCC3)ccc2N2CCN(CC)CC2)cc1	-84.3%
CC(C)(C)NC(=O)Cn1nnc(-c2cccs2)n1	-4.07%
O=C(CCSc1ccc(Cl)cc1)N1CCN(c2ncccn2)CC1	-60.6%
CCc1ccccc1NC(=O)N1C2CCCC1CC(NC(C)=O)C2 (stereo not drawn)	21.4%
CCOc1ccc(S(=O)(=O)N(CC)CC(=O)N2CCOCC2)cc1C	6.73%
O=C(Nc1ccc(N2CCCCC2)cc1)c1cccnc1	4.6%
Cc1c(Cl)c([N+](=O)[O-])nn1CCCC(=O)N1CCN(c2ccccc2)CC1	-58%

SMILES	hERG current change (%, negative = inhibition) at 10uM
CN1CCN(CC/C=C2/c3ccccc3Sc3ccc(S(=O)(=O)N(C)C)cc32)CC1	-64.7%
C/C(=N/OCC(=O)NCCCCCCNC(=O)CO/N=C(/C)c1cccs1)c1cccs1	-20.8%
O=C(NN1C(=O)C2C3c4ccccc4C(c4ccccc43)C2C1=O)c1ccc(Cl)cc1 (stereo not drawn)	-8.19%
CCN(CC)CCNC(=O)c1ccc(NC(=O)c2ccc(Cl)c(S(=O)(=O)N3CCCCCC3)c2)cc1.Cl	-24%
C=CCn1c(CNC(=O)c2cccs2)n[nH]c1=S	15.5%
COc1ccc(C(=O)NC(C)c2nnc(SCC(=O)NC3CCCC3)n2C)cc1 (stereo not drawn)	4.98%
COc1ccc(NC(=O)NCCN2CCN(c3cccc(Cl)c3)CC2)cc1	-31.6%
O=C(/C=C/c1ccc(F)cc1)N1CCN(c2ncccn2)CC1	12.1%
COc1ccc(NC(=O)c2ccccc2CC[N+](=O)[O-])cc1	9.51%
Cc1ccc(CNC(=O)c2nc3nc(C)cc(C)n3n2)cc1	14.4%
Cn1cc(CN2CCN(Cc3ccccc3)C(CCO)C2)c(-c2ccccc2)n1 (stereo not drawn)	-37.9%
O=S(=O)(Nc1ccc(-c2ccc3nncn3n2)cc1)c1cccs1	15.4%
O=C(Nc1ccc(CN2CCOCC2)cc1)c1cc(Cl)ccc1Cl	0.807%
COc1cccc(NC(=O)c2cnc[nH]2)c1	25.1%
O=C(NCc1ccccn1)C1CCN(C(=O)c2cc3sccc3n2Cc2ccc(F)cc2)CC1	-46.5%
COc1ccc(NC(=O)CN2CCN(Cc3ccccc3)CC2)cc1	-52.8%
COc1cccc(OC)c1C(=O)Nc1ccc(CN2CCCCC2)cc1	10.6%
O=C1CSC(c2ccccc2)N1CCc1ccccc1 (stereo not drawn)	1.82%
COc1ccc(N2CCN(C(=O)COC(=O)CNC(=O)c3cccc(OC(F)F)c3)CC2)cc1	-43.7%
CC1CCCCC1NC(=O)CCNC(=O)N1CC(=O)Nc2ccccc21 (stereo not drawn)	10.5%
C=CCNc1nc(-c2c(C)nc3ncccn23)cs1	-0.737%
Cc1ccn(CCC(=O)NC2CC(C)(C)Cc3c2cnn3-c2ccccc2C)n1 (stereo not drawn)	-25.6%
Cc1ccn2c(=O)nc(SCC(=O)c3ccc(Cl)cc3)nc2c1	-31.2%
CN(C(=O)CO/N=C/c1ccc(OC(F)F)cc1)C1CCS(=O)(=O)C1 (stereo not drawn)	-59.2%

SMILES	hERG current change (%, negative = inhibition) at 10uM
O=C(CSC1=NS(=O)(=O)c2cc(Cl)ccc2N1)NCCc1ccccc1	15.4%
Cc1ccc(NC(=O)CSCC(=O)OCc2cc(=O)oc3cc(O)ccc23)c(C)c1	-53.2%
O=C(COc1ccc([N+](=O)[O-])cc1)Nc1ccc(N2CCCC2)cc1	12.1%
CCNC(=S)N1CCC(NC(=O)c2ccco2)CC1	6.16%
COc1ccc(C(CNC(=O)c2cc(S(=O)(=O)NCc3ccccc3)ccc2C)N2CCOCC2)cc1 (stereo not drawn)	-19%
O=C(Cc1ccccc1)NCCSCc1ccc(Cl)cc1	-9.5%
COC(=O)c1[nH]c2ccccc2c1NC(=O)Oc1ccccc1	12%
CCOc1ccc(NC(=O)c2sc3nc(C)nc(N4CCOCC4)c3c2C)cc1	-50.7%
O=C(c1ccncc1)N1CCN(C(=O)c2cccs2)CC1	6.46%
COc1ccc(C(c2nnnn2Cc2cccs2)N2CCN(c3ccc(F)cc3)CC2)cc1OC (stereo not drawn)	-69.4%
O=C(NCCN1CCCC1)c1ccc(CS(=O)(=O)c2c(Cl)cccc2Cl)o1	-45.5%
CCOc1ccccc1N(C)C(=O)CCS(=O)(=O)c1ccc2c(c1)NC(=O)CO2	5.58%
COc1ccc(CNC(=O)C(C)n2nc(C)c3c(C)n(-c4ccccc4)nc3c2=O)c(OC)c1 (stereo not drawn)	-8.08%
CCCCCCn1c(O)c(C(C)=NC)c(=O)[nH]c1=O	1.56%
Cc1ccc(OCCn2cccc2/C=C2/C(=O)NC(=O)N(Cc3ccco3)C2=O)cc1	-0.631%
Cc1cccc(NS(=O)(=O)c2ccc(C)c(C(=O)NCC(c3ccccc3)N(C)C)c2)c1 (stereo not drawn)	-14.2%
COc1ccc(C(=O)Nc2ccc(N3CCOCC3)cc2)cc1OC	1.36%
CCOc1ccc(NC(=O)CSc2nccn2Cc2ccco2)cc1	-19.5%
O=S1(=O)c2cccc3cccc(c23)N1Cc1ccc(-c2nnco2)cc1	7.2%
Cn1c(=O)c(=O)n(C)c2cc(N3CCOCC3)c(NS(=O)(=O)c3ccc(Br)cc3)cc21	-27%
CCc1noc(C)c1C(=O)N1CCCC(C(=O)c2cc(F)ccc2F)C1 (stereo not drawn)	-41.2%
